About 79,000 compounds went through this panel and 15% of them were active in at least one assay; those are over-represented in the sample as a whole. Unmarked numbers belong to inactive results. Active and inactive are the calls of the source. Cut-off read from the data, not from the text of the source: active = growth inhibition above about 70%; inactive = the rest.
Assays:
[1] = NCI Yeast Anticancer Drug Screen. Data for the rad50 strain (AID 155);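 note: 0% = growth of vehicle-only cultures of the same strain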; conditions: S. cerevisiae rad50 strain growth inhibition, hits give high values
Method in brief: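 Growth of the mutant yeast was measured after compound exposure and referenced to vehicle-treated cultures.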

[2] = NCI Yeast Anticancer Drug Screen. Data for the mec2-1 strain (AID 157); conditions: S. cerevisiae mec2-1 strain, hits give high values
Method in brief: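 Vehicle-treated cultures served as reference for growth inhibition of compound-exposed mec2-1 yeast.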

[3] = NCI Yeast Anticancer Drug Screen. Data for the sgs1 mgt1 strain (AID 161);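 note: 0% = growth of cultures given vehicle only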; conditions: S. cerevisiae sgs1 mgt1 strain, hits give high values
Method in brief: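 Read-out: growth inhibition vs vehicle controls. Cells: mutant yeast strain deficient in DNA damage repair.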

[4] = NCI Yeast Anticancer Drug Screen. Data for the cln2 rad14 strain (AID 165);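 note: 0% = growth equal to vehicle treated cultures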; conditions: S. cerevisiae cln2 rad14 strain, hits give high values
Method in brief: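 Each compound was tested on cln2 rad14 yeast. Inhibition of growth was calculated against vehicle-exposed controls.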

[5] = NCI Yeast Anticancer Drug Screen. Data for the bub3 strain (AID 167); conditions: S. cerevisiae bub3 mutant strain, hits give high values
Method in brief: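 Whole-cell yeast assay. The mutant strain was incubated with compounds, and growth inhibition was determined by comparison with vehicle-treated cells.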

[6] = NCI Yeast Anticancer Drug Screen. Data for the mlh1 rad18 strain (AID 175); conditions: S. cerevisiae mlh1 rad18 strain growth inhibition, hits give high values
Method in brief: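 Vehicle-treated cultures served as the reference for growth inhibition in a yeast strain carrying DNA damage repair alterations exposed to each compound.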

[7] = at 5.0 µM (retest, dose inferred, filed as 0.5)
[8] = at 50.0 µM (retest, dose inferred, filed as 5.0)

| Compound | growth inhibition [1, 7] [%] | growth inhibition [1, 8] | growth inhibition ([1]; at 50.0 µM) | growth inhibition [2, 7] [%] | growth inhibition [2, 8] | growth inhibition ([2]; at 50.0 µM) | growth inhibition [3, 7] [%] | growth inhibition [3, 8] | growth inhibition ([3]; at 50.0 µM) | growth inhibition [4, 7] [%] | growth inhibition [4, 8] | growth inhibition ([4]; at 50.0 µM) | growth inhibition [5, 7] [%] | growth inhibition [5, 8] | growth inhibition ([5]; at 50.0 µM) | growth inhibition [6, 7] [%] | growth inhibition [6, 8] | growth inhibition ([6]; at 50.0 µM) |
| --- | --- | --- | --- | --- | --- | --- | --- | --- | --- | --- | --- | --- | --- | --- | --- | --- | --- | --- |
| S=c1sc2ccccc2n1CNc1ccccc1 | -2 | 14% | 64.9% | 0 | 7% | 68.1% | 2 | 53% | 72.2% (active) | -5 | -10% | -40.6% | -1 | 18% | 74.3% (active) | 5 | -11% | 69.3% |
| Cc1cn(C2CC(Br)C(COC(c3ccccc3)(c3ccccc3)c3ccccc3)O2)c(=O)[nH]c1=O (configuration not stated) | 10 | 97% (active) | 97.6% (active) | 6 | 99% (active) | 98.3% (active) | 8 | 33% | 98.2% (active) | 2 | 97% (active) | 96.8% (active) | 6 | 99% (active) | 96.2% (active) | 8 | 98% (active) | 97.9% (active) |
| O=C(O)COc1cc(Br)cc(Br)c1-c1ccccc1 | 2 | 36% | 65.2% | 14 | 70% (active) | 59.5% | -10 | 39% | 71.2% (active) | 2 | 56% | 65% | -3 | 46% | 29.8% | 22 | 78% (active) | 67.7% |
| C=C(c1ccc2nc(NC(=O)OC)[nH]c2c1)c1cccs1 | -4 | 47% | 61.3% | -7 | 88% (active) | 93.2% (active) | -4 | 72% (active) | 91.8% (active) | -9 | 18% | 41.1% | -3 | 84% (active) | 90.5% (active) | -9 | 92% (active) | 95% (active) |
| Clc1ccccc1/C=C/c1ccccn1 | -8 | 4% | 41.2% | -6 | -16% | 30.7% | -8 | 1% | 74.7% (active) | -9 | -16% | 16.2% | -3 | 30% | 67.5% | -7 | -6% | 71.8% (active) |
| C=C1C(=O)O[C@@H]2CC(CO)=C([C@@H](C)CCCO)[C@@H](OC(=O)/C(C)=C\C)[C@H]12 | 3 | 10% | 92.2% (active) | 5 | 33% | 94.3% (active) | 4 | 25% | 93.8% (active) | 1 | 6% | 92.2% (active) | 9 | 65% | 92.8% (active) | -2 | 29% | -33.3% |
| COC(=O)c1cc[nH]c(=O)c1 | -150 | -166% | 9.2% | -48 | -56% | 12.2% | -62 | -68% | 11.4% | -55 | -70% | -18.8% | -71 | -86% | 0.55% | -138 | -122% | 60.8% |
| CC(c1ccc(OCc2ccccc2)cc1)c1cc2c(cc1OCCO)OCO2 (configuration not stated) | 3 | 46% | 61.2% | -1 | 41% | 76.2% (active) | 9 | 57% | 31.9% | -1 | 47% | 43.5% | 6 | 58% | 49.7% | 4 | 62% | 43.2% |
| CC[N+](C)(CC)CCC[n+]1c(-c2ccccc2)c2cc(N)ccc2c2ccc(N)cc21 | 60 | 90% (active) | 94.6% (active) | 1 | 27% | 44.2% | -2 | 33% | 68.9% | -3 | 19% | 24.9% | -7 | 9% | 18.9% | 4 | 49% | 82% (active) |
| COc1ccc(-c2noc(=O)c3ccccc23)cc1 | 11 | 6% | -5.8% | 5 | 4% | -1.1% | 6 | 4% | 3.4% | 4 | 3% | 64.2% | -3 | -2% | 9.65% | -1 | 1% | 1.35% |
| C=CCc1cccc(/C=N\N=C(/N)NO)c1O | -1 | 26% | 43.5% | 2 | 35% | 84.5% (active) | 3 | 59% | 41.1% | -6 | 26% | 48.6% | -4 | 8% | 70% (active) | -2 | 42% | 83.2% (active) |
| O=C(Nc1cc(Cl)c(Cl)cc1Cl)C(=O)C(C(=O)c1ccc2ccccc2c1)C1OC(=O)c2ccccc21 (configuration not stated) | 17 | 17% | 67.7% | 2 | 2% | 37.2% | 15 | 15% | 63.9% | 6 | 6% | 64.5% | -8 | -8% | 59.2% | -14 | -14% | 40% |
| COc1ccc(/C=C(/C#N)c2ccccc2)cc1 | 8 | -2% | 67.1% | 9 | 27% | 19.6% | 9 | 2% | 81.5% (active) | 1 | 4% | 16.4% | 10 | 55% | 73.5% (active) | 5 | 19% | 69% |
| O=C(CCCN1CCN2Cc3[nH]c4ccccc4c3CC2C1)c1ccc(F)cc1 (configuration not stated) | 5 | 58% | 98.8% (active) | 7 | 73% (active) | 98.7% (active) | 20 | 92% (active) | 66.8% | 2 | 59% | 95.6% (active) | 4 | 60% | 92.1% (active) | 37 | 88% (active) | 99.3% (active) |
| Nc1ccccc1Sc1ccc(C(F)(F)F)cc1[N+](=O)[O-] | -1 | 23% | 99.1% (active) | 2 | 30% | 99% (active) | 0 | 23% | 99.2% (active) | -2 | 22% | 94.7% (active) | 6 | 26% | 98.7% (active) | -1 | 19% | 98.9% (active) |
| Oc1ccc(C23CC4CC(CC(C4)C2)C3)cc1 | -148 | -135% | 38.1% | -50 | -38% | -1.75% | -56 | -46% | 2.8% | -56 | -25% | 32.8% | -69 | -66% | -26.4% | -114 | -91% | 2.1% |
| Cc1ccc(S(=O)(=O)N/N=C/Cc2ccccc2)cc1 | 2 | 96% (active) | 87.5% (active) | -13 | 98% (active) | 7% | 3 | 98% (active) | 79.8% (active) | -3 | 95% (active) | 11.6% | -5 | 97% (active) | 12.1% | 28 | 98% (active) | 85.3% (active) |
| Oc1c(Br)cc(Br)cc1-c1ccccc1 | 0 | 99% (active) | 98.1% (active) | 9 | 100% (active) | 99.5% (active) | 2 | 99% (active) | 99.5% (active) | -5 | 100% (active) | 99.2% (active) | -5 | 100% (active) | 99.3% (active) | -8 | 99% (active) | 99.3% (active) |
| CN(C)Cc1ccc2c(c1)c1c(n2Cc2ccccc2)CCCC1 | -2 | 94% (active) | 84.3% (active) | -7 | 84% (active) | 70.2% (active) | -4 | 20% | 90.4% (active) | -5 | 96% (active) | 86.7% (active) | -8 | 96% (active) | 97.9% (active) | 3 | 97% (active) | 97.7% (active) |
